# Sampled rows, rich in hits. Any-hit rate of the full collection: about 2.4%.
# D2 PAM-1: positive allosteric modulators of human D2 dopamine receptor | HEK293 T-REx D2, calcium flux, EC20 dopamine potentiation | potentiation, % at 10 µM | actives 0.34% (n = 340,000);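 active means potentiation over 3 SD above the plate norm, cut at about 30% in these data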; further: 0% is about no effect
# Target sequence (P14416 whole entry, looked up): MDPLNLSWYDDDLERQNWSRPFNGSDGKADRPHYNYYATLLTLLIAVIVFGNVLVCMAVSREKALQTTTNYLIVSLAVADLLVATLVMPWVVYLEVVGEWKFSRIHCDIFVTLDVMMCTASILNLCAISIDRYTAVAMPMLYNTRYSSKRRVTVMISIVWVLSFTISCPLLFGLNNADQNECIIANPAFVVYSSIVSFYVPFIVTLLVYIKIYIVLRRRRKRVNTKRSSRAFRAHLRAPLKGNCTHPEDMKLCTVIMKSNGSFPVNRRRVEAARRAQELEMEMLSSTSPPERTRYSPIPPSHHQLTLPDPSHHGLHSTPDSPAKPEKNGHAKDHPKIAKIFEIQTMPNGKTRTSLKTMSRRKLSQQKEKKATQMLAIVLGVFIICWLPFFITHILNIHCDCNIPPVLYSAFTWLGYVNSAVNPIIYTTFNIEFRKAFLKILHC
#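 Using a no-wash calcium dye in inducible, force-coupled HEK293 Trex cells expressing D2, we tracked fluorescence each second for 180 s after compound, then for 180 s after EC20 dopamine to detect augmented signalling.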
# D2 ag-1: activates the human D2 dopamine receptor; activation, % at 2 µM; AID 485358; actives 0.53% (n = 340,000); HEK293 T-REx D2 cells, calcium flux agonist mode; P14416;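 active means activation over 3 SD above normal in the single-dose calcium agonist read, cut at about 30% in these data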; further: 0% is about no effect
#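 HEK293 Trex D2 cells, tetracycline-induced, o/n 30 C 5% CO2; no-wash Ca dye, RT 30–90 min; 10-cycle baseline, 23 nl cpd added, kinetic Ca read 180 s; agonist hits = positive Ca response.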
# D2 PAM-2: potentiates the human D2 dopamine receptor allosterically; P14416; DiscoveRx D2 beta-arrestin cells, luminescence, 90 min; 100% = 57 uM dopamine signal; potentiation, % (no concentration beside the values); actives 0.23% (n = 360,000); AID 624464; in the data active means potentiation above about 50%; inconclusive means mostly about 30% to 49%
#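 PathHunter D2 cells, attached overnight at 37 deg C, received compound in DMSO plus dopamine at EC20 (50 nM final) for 90 min at 37 deg C. Beta-arrestin recruitment was read as luminescence after 1 h with detection reagent at ambient temperature.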
# D2 ag-2: human D2 receptor agonism in beta-arrestin assay; actives 0.084% (n = 360,000); activation, % (concentration not given with the values); AID 624465; DiscoveRx PathHunter D2 beta-arrestin, luminescence, 90 min; 100% = 57 uM dopamine signal; P14416; in the data active means activation above about 40%; inconclusive means between about 15% and that limit
#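 Agonist mode: compounds alone added to overnight-plated D2 PathHunter cells for 90 min at 37 C, with 57 uM final dopamine (EC100) defining full response. Beta-arrestin recruitment detected by chemiluminescent reagent, read after 1 h at ambient temperature.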
# D2 antagonist: antagonizes the human D2 dopamine receptor | P14416 | HEK293 TREx D2 cells, calcium flux, dopamine EC80 | inhibition, % at 10 µM | actives 2% (n = 340,000) | AID 485344; in the data active means inhibition above about 30%; inactive means below that, where a call was filed; further: 0% is about no effect
#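 Measurement of antagonist activity uses fluorescent calcium dye in inducible HEK293 T-REx D2 cells: 10 s baseline, compound addition with 180 s read, EC80 dopamine addition with a further 180 s read.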
# Starred values were filed as active, the others as inactive; ? = inconclusive; · = no result shown.
SMILES,D2 PAM-1,D2 ag-1,D2 PAM-2,D2 ag-2,D2 antagonist
Cc1oc(-c2cccs2)nc1CN1CCN(C(C)C)C(CCO)C1 (centres undefined),-4,1,-9,-1,2
c1ccc(CN2CCN(c3nc(-c4ccccc4)nc(-n4ccnc4)n3)CC2)cc1,8,0,-33,-4,4
Cc1ccc(C)c(C(=O)O/N=C(\N)c2ccc(Br)cc2)c1,12,-1,57*,12,0
COc1cc2c(cc1OC)C(=O)C(Br)CC2 (centres undefined),·,·,-6,46*,·
O=C(c1cccc(S(=O)(=O)N2CCOCC2)c1)N1CCN(S(=O)(=O)c2cccs2)CC1,-1,4,-6,-3,42*
CC(C)N=c1scc(-c2cccs2)n1/N=C/c1ccc(O)c(O)c1O,4,5,55*,?,-8
COc1ccc2cc3cc(C(=O)NCCc4ccccc4)sc3nc2c1Cl,-6,1,·,·,·
CC(C)(C)c1ccc(NC(=O)Cn2cnc3cc([N+](=O)[O-])ccc3c2=O)cc1,-3,0,27,?,-5
COc1ccc(N(CC(=O)N/N=C/c2ccc(C(=O)O)cc2)S(=O)(=O)c2ccc(NC(C)=O)cc2)cc1,-7,1,0,2,56*
Cc1cc(C)cc(-n2ccnc2SCC(=O)Nc2ccc3c(c2)OCO3)c1,-20,-2,·,·,·
COc1ccc(/C=C/c2ccncc2)c2ccccc12,9,-1,14,2,45*
Cc1cccc(N2CCN(S(=O)(=O)c3ccc4c(c3)NC(=O)CO4)CC2)c1C,1,0,-4,-3,3
O=C(NCc1ccc(Cl)cc1)C1CCCN(c2cnccn2)C1 (centres undefined),-4,-1,-11,-3,36*
COc1cc(NC(=O)CSc2nc3nc(C)c(Cc4ccccc4)c(C)n3n2)cc(OC)c1OC,-3,0,·,·,·
CCC(=O)Nc1nnc(/C=C/c2ccc(OC)cc2)s1,11,0,1,6,35*
CN=c1scc(-c2ccccc2F)n1/N=C/c1ccc(O)c(O)c1O,2,0,173*,180*,0
O=C(CCc1cn(Cc2ccccc2F)c2ccccc12)NCc1ccc(Cl)cc1,2,1,·,·,·
CC(OC(=O)c1ccc(-n2cnnn2)cc1)C(=O)Nc1ccccc1F (centres undefined),·,·,-5,0,·
O=C(CN1CCN(c2ccccc2)CC1)N1CCc2ccccc21,-25,1,-24,1,-12
COc1cc(S(=O)(=O)NCc2ccc3c(c2)OCO3)c(OC)cc1C,1,0,-6,-1,-8
O=c1c(=O)n(-c2ccc(F)c(F)c2)ccn1Cc1ccc(F)cc1Cl,-5,0,·,·,·
O=C(Nc1ccc(NC(=O)C2CC2)nc1)c1cccnc1,2,1,-15,0,38*
CCOc1ccc(-c2nc(-c3ccccc3C)no2)cc1,·,1,·,·,53*
O=C(CSc1nc2nc[nH]c2c(=O)[nH]1)NC1CCCCC1,-6,1,-10,-3,48*
CC(C)CN1C(=O)C(=O)N(CC(=O)NC(C)CCc2ccccc2)C1=O (centres undefined),-2,1,19,4,52*
SMILES,D2 PAM-1,D2 ag-1,D2 PAM-2,D2 ag-2,D2 antagonist
O=C(Cn1cnc2c(nnn2-c2ccccc2)c1=O)NCc1ccco1,-10,0,-2,-5,40*
CC(C)CC(=O)n1sc(NC(=O)c2ccccc2)nc1=O,-4,0,-21,-3,-2
Cc1ccc(CNC(=O)Nc2ccc3c(c2)N(C)C(=O)CS3)cc1,-8,-1,-6,-4,-5
COc1ccc(NC(=O)COC(C)=O)cc1Cl,-3,0,-3,-5,13
O=C(CCC1CCCCC1)Nc1nccs1,-5,0,-14,0,43*
CN(Cc1nccs1)C(=O)C1CCC(=O)N(CCc2ccc(Cl)cc2)C1 (centres undefined),-6,0,-6,-1,33*
O=C(CN1C(=O)c2cccnc2Oc2ccc(Cl)cc21)NC1CCCCCC1,-9,0,0,4,41*
O=C(NC12CC3CC(CC(C3)C1)C2)N1CCN(c2ccccn2)CC1,-2,36*,-8,1,31*
COc1cc(NC(=O)Cn2nc(C(F)(F)F)c3c2CCCC3)c(OC)cc1Cl,2,-1,·,·,·
COc1ccccc1N1CCN(C(=S)Nc2ccc(F)cc2)CC1,-3,1,-15,3,-11
Cc1ccc(NC(=O)Cn2cc(S(=O)(=O)N3CCN(c4ccccc4F)CC3)c3ccccc3c2=O)cc1F,0,0,·,·,·
Cc1ccc(OCCCN(C)C)c(Br)c1,8,0,-18,-2,37*
Fc1ccc(-c2csc(=S)[nH]2)cc1,-2,0,-4,-2,31*
Cc1cc(C)c(C)c(OCCOCCN2CCN(C)CC2)c1,3,-1,-23,-5,-12
COc1cc(CNCc2ccccc2)c(Br)cc1OC1CCCC1,-26,-1,-22,-3,51*
Cc1ccc(S(=O)(=O)NC(=O)NCCCCNC(=O)NS(=O)(=O)c2ccc(C)cc2)cc1,11,0,-2,0,-3
CC(=O)Nc1ccc(NC(=O)C(C)OC(=O)CC2CCCC2)cc1 (centres undefined),1,-1,9,-2,0
CCN(CCCNC(=O)CSc1cc(=O)n(CC)c2ccccc12)c1cccc(C)c1,8,1,·,·,·
Cc1c(-c2ccc(Cl)cc2)c(=O)oc2c(CN3CCN(C)CC3)c(O)ccc12,-7,·,·,·,·
C#CCOCCOCCOCCNc1nc(N2CCN(C(=O)[C@H]([C@@H](C)CC)n3cc(CCCN=C(N)N)nn3)CC2)nc(N2CCN(C(=O)[C@H](CCCCN)n3cc(CCCC)nn3)CC2)n1,2,0,-10,-3,5
Cc1ccc(C)c(NC(=O)CSc2ccc(S(=O)(=O)N3CCCC3)cn2)c1,-11,0,-8,3,39*
COc1ccccc1N1C(=O)CSC1=S,32*,0,-3,-3,-2
Cn1c(-c2ccc(CN3CCCCC3)o2)nc2ccccc21,-21,0,-42,-5,34*

# Compound activity (PubChem)
